Compounds without any hit were thinned out: in the full panel of roughly 83,000, 20% have a hit.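 Percent growth is the endpoint: 0 to 100 indicates growth inhibition (40 means 60% inhibition), 0 means no net growth, and negative values indicate cell death.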 Values without a mark were called inactive. Activity calls are given as the source filed them. How the source made its calls: active means growth percent below 10; inactive means the rest.
Assays:
Test in all cases: NCI-60 one-dose screen, 48 h (100 = growth as untreated, 0 = no growth, -100 = all killed)
Settings in all cases: 10 µM unless noted
[1] = test system: HCT-15 colon
[2] = test system: HT29 colon
[3] = test system: SNB-75 CNS
[4] = test system: SNB-19 CNS
[5] = test system: U251 CNS
[6] = test system: PC-3 prostate
[7] = test system: SK-MEL-5 melanoma
[8] = test system: UACC-62 melanoma
[9] = test system: LOX IMVI melanoma
[10] = test system: SK-MEL-28 melanoma
[11] = test system: SK-MEL-2 melanoma
[12] = test system: EKVX NSCLC
[13] = test system: SN12C renal
[14] = test system: UO-31 renal
[15] = test system: TK-10 renal
[16] = test system: ACHN renal
[17] = test system: CAKI-1 renal
[18] = test system: A498 renal
[19] = test system: CCRF-CEM leukemia
[20] = test system: MOLT-4 leukemia

With COc1cc(/C=C/C(=O)c2ccc(Nc3ncnc4ccccc34)cc2)cc(OC)c1 the growth [1] was 45.7%, the growth [2] was -38.1% (active) and the growth [3] was 70.9%. It also gave a growth [4] of 62%, a growth [5] of 34.2% and a growth [6] of 43.9%. The growth [7] was 90.8%, the growth [8] was 76.9% and the growth [9] was 5.65% (active). For the same molecule, the growth [10] was 86.3%, the growth [11] was 112% and the growth [12] was 79.3%. The growth [13] was 71.3%, the growth [14] was 51.2% and the growth [15] was 79.1%. For the same molecule, the growth [16] was 76.8%, the growth [17] was 69.3% and the growth [18] was 85.9%. It also gave a growth [19] of 20.6% and a growth [20] of 19.1%.
For COc1ccc(C(O)c2cc3c(N)c(C(=O)Nc4ccc(Br)cc4)sc3nc2C)cc1 (stereo not given), the growth [1] was 18.2%, the growth [2] was -34.2% (active) and the growth [3] was -10.8% (active). For the same molecule, the growth [4] was 36.1%, the growth [5] was 17.2% and the growth [6] was 18.2%. For the same molecule, the growth [7] was 16.4%, the growth [8] was 26.1% and the growth [9] was 33.4%. The growth [10] was 60%, the growth [11] was 33.7% and the growth [12] was 32%. For the same molecule, the growth [13] was 36%, the growth [14] was 43% and the growth [15] was 39.5%. For the same molecule, the growth [16] was 37.8%, the growth [17] was 32.5% and the growth [18] was -1.93% (active). For the same molecule, the growth [19] was 6.36% (active) and the growth [20] was 17.5%.
With C=Cc1cc[n+](CCCCCCCCCCCC)cc1 the growth [1] was 110%, the growth [2] was 99.2% and the growth [3] was 97.4%. For the same molecule, the growth [4] was 103%, the growth [5] was 109% and the growth [6] was 110%. The growth [7] was 104%, the growth [8] was 105% and the growth [9] was 99.7%. The growth [10] was 111%, the growth [11] was 150% and the growth [12] was 105%. The growth [13] was 101%, the growth [14] was 94% and the growth [15] was 137%. The growth [16] was 108%, the growth [17] was 103% and the growth [18] was 94.9%. It also gave a growth [19] of 87.9% and a growth [20] of 94.7%.
COc1ccc(-c2nc(SCC(C)C)nc(N/N=C(/C)c3ccc(OC)c(OC)c3)c2C#N)cc1 was tested, and the growth [1] was 79.8%, the growth [2] was 90.4% and the growth [3] was 80.2%. For the same molecule, the growth [4] was 78.2%, the growth [5] was 89.6% and the growth [6] was 52.5%. For the same molecule, the growth [7] was 74.6%, the growth [8] was 81.2% and the growth [9] was 84.3%. For the same molecule, the growth [10] was 84.5%, the growth [11] was 103% and the growth [12] was 89.5%. The growth [13] was 76.1%, the growth [14] was 54.4% and the growth [15] was 101%. For the same molecule, the growth [16] was 90.5%, the growth [17] was 86% and the growth [18] was 67.9%. The growth [19] was 70.3% and the growth [20] was 55.3%.
In the case of CS(=O)(=O)c1ccc(-c2cc3c(oc2=O)-c2ccccc2OC3O)cc1 (stereo not given), the growth [1] is reported as 94.4%, the growth [2] is reported as 105% and the growth [3] is reported as 84.6%. It also gave a growth [4] of 89%, a growth [5] of 97.7% and a growth [6] of 89.8%. The growth [7] was 101%, the growth [8] was 92.2% and the growth [9] was 98%. For the same molecule, the growth [10] was 101%, the growth [11] was 99.2% and the growth [12] was 98.4%. It also gave a growth [13] of 104%, a growth [14] of 74% and a growth [15] of 99.9%. The growth [16] was 98.6%, the growth [17] was 75.4% and the growth [18] was 87.7%. For the same molecule, the growth [19] was 58.9% and the growth [20] was 86.3%.
In the case of CC(=O)c1c(C)[nH]c(-c2nc3ccc(N4CCN(C)CC4)cc3[nH]2)c1-c1ccccc1, the growth [1] is reported as 14.9%, the growth [2] is reported as 14.5% and the growth [3] is reported as -10.6% (active). It also gave a growth [4] of 33.2%, a growth [5] of 44.7% and a growth [6] of 32%. For the same molecule, the growth [7] was 11.8%, the growth [8] was 14.3% and the growth [9] was 6.13% (active). It also gave a growth [10] of 47.3%, a growth [11] of 48.6% and a growth [12] of 35.5%. The growth [13] was 37.7%, the growth [14] was 5.51% (active) and the growth [15] was 23.9%. The growth [16] was 19.4%, the growth [17] was 7.67% (active) and the growth [18] was 31.8%. The growth [19] was 49.1% and the growth [20] was 50.7%.
Work on O=C(CNCCO)Nc1ccc2ncnc(Nc3ccc(OCc4cccc(F)c4)c(Cl)c3)c2c1 yielded a growth [1] of 87.9%, a growth [2] of 46.9% and a growth [3] of 88.2%. The growth [4] was 82%, the growth [5] was 69.9% and the growth [6] was 84.4%. The growth [7] was 89%, the growth [8] was 104% and the growth [9] was 74.3%. For the same molecule, the growth [10] was 91%, the growth [11] was 98.2% and the growth [12] was 42.6%. The growth [13] was 51.6%, the growth [14] was 50.1% and the growth [15] was 56%. It also gave a growth [16] of 38%, a growth [17] of 63.3% and a growth [18] of 69%. The growth [19] was 80.4% and the growth [20] was 78.5%.
Molecule CC(=O)N1N=C(c2cccc(Nc3ccncc3)c2)CC1c1ccc2c(c1)OCO2 (stereo not given) has a growth [1] of 81.2%, a growth [2] of 32.7% and a growth [3] of 80.2%. It also gave a growth [4] of 94.8%, a growth [5] of 82.8% and a growth [6] of 79%. For the same molecule, the growth [7] was 81.6%, the growth [8] was 91.9% and the growth [9] was 81.7%. It also gave a growth [10] of 93.8%, a growth [11] of 99.9% and a growth [12] of 63%. The growth [13] was 81%, the growth [14] was 84.5% and the growth [15] was 98.1%. The growth [16] was 101%, the growth [17] was 81.8% and the growth [18] was 70.7%. The growth [19] was 81.2% and the growth [20] was 77.7%.
In the case of COc1ccc(C(=O)c2cc3c(N)c(C(=O)Nc4cccc(OC)c4)sc3nc2C)cc1, the growth [1] is reported as 16%, the growth [2] is reported as 1.18% (active) and the growth [3] is reported as -10.6% (active). The growth [4] was 40.2%, the growth [5] was 15.1% and the growth [6] was 28.7%. It also gave a growth [7] of 15.3%, a growth [8] of 44.5% and a growth [9] of 36.6%. The growth [10] was 56.7%, the growth [11] was 27.9% and the growth [12] was 35.3%. The growth [13] was 28.1%, the growth [14] was 49.3% and the growth [15] was 57.1%. For the same molecule, the growth [16] was 41.2%, the growth [17] was 45.8% and the growth [18] was -1.41% (active). For the same molecule, the growth [19] was 7.12% (active) and the growth [20] was 15.8%.
Molecule CC(N)C(=O)NNc1n[nH]c(=S)n1N (stereo not given) has a growth [1] of 93.9%, a growth [2] of 109% and a growth [3] of 92.8%. It also gave a growth [4] of 99.1%, a growth [5] of 103% and a growth [6] of 99.6%. For the same molecule, the growth [7] was 97.5%, the growth [8] was 102% and the growth [9] was 98.5%. For the same molecule, the growth [10] was 102%, the growth [11] was 105% and the growth [12] was 93.9%. It also gave a growth [13] of 102%, a growth [14] of 83% and a growth [15] of 108%. It also gave a growth [16] of 108%, a growth [17] of 93.9% and a growth [18] of 94.8%. It also gave a growth [19] of 102% and a growth [20] of 107%.
COc1cccc(CCC(=O)c2cc3c(N)c(C(=O)Nc4ccccc4)sc3nc2C)c1 was tested, and the growth [1] was 17.5%, the growth [2] was 16.7% and the growth [3] was 9.14% (active). For the same molecule, the growth [4] was 38.5%, the growth [5] was 26.2% and the growth [6] was 49.8%. For the same molecule, the growth [7] was 8.92% (active), the growth [8] was 28.3% and the growth [9] was 26.4%. For the same molecule, the growth [10] was 42%, the growth [11] was 42.3% and the growth [12] was 45.4%. It also gave a growth [13] of 35%, a growth [14] of 34.8% and a growth [15] of 70.9%. The growth [16] was 56.3%, the growth [17] was 28.4% and the growth [18] was 9.88% (active). It also gave a growth [19] of 29.7% and a growth [20] of 22.2%.
COc1cc2nc(-c3ccc(-c4nn[nH]n4)cc3)[nH]c(=O)c2cc1OC was tested, and the growth [1] was 106%, the growth [2] was 110% and the growth [3] was 106%. The growth [4] was 94.3%, the growth [5] was 105% and the growth [6] was 131%. It also gave a growth [7] of 102%, a growth [8] of 105% and a growth [9] of 97.3%. The growth [10] was 128%, the growth [11] was 122% and the growth [12] was 108%. For the same molecule, the growth [13] was 140%, the growth [14] was 86.3% and the growth [15] was 246%. The growth [16] was 111%, the growth [17] was -1.66% (active) and the growth [18] was 147%. It also gave a growth [19] of 114% and a growth [20] of 95.5%.
With Cc1cccc(Oc2ccc(Nc3ncnc4ccc(NC(=O)CN(C)C)cc34)cc2Cl)c1 the growth [1] was -40.9% (active), the growth [2] was 3.23% (active) and the growth [3] was 66.4%. For the same molecule, the growth [4] was 59.9%, the growth [5] was 28.1% and the growth [6] was 40.7%. The growth [7] was 39.9%, the growth [8] was 102% and the growth [9] was -78.1% (active). For the same molecule, the growth [10] was 48.1%, the growth [11] was 84.2% and the growth [12] was 31.6%. For the same molecule, the growth [13] was 36.7%, the growth [14] was 23.3% and the growth [15] was 36%. It also gave a growth [16] of 16.8%, a growth [17] of 40.8% and a growth [18] of 58.7%. It also gave a growth [19] of 47.7% and a growth [20] of 25.9%.
Cc1ccc(/C=C/C(=O)c2ccc(N)cc2)c(C)c1 gave a growth [1] of 18.6%, a growth [2] of 60.9% and a growth [3] of 97.8%. It also gave a growth [4] of 85.7%, a growth [5] of 54.1% and a growth [6] of 91.6%. For the same molecule, the growth [7] was 96%, the growth [8] was 86.8% and the growth [9] was -91.5% (active). For the same molecule, the growth [10] was 105%, the growth [11] was 99% and the growth [12] was 109%. The growth [13] was 4.51% (active), the growth [14] was 11.7% and the growth [15] was 106%. For the same molecule, the growth [16] was 39.3%, the growth [17] was 84.1% and the growth [18] was 97.3%. The growth [19] was -45.3% (active) and the growth [20] was -41.1% (active).
For O=C(Nc1ccc(Cl)cc1)Nc1ccc(Cl)c(Cl)c1, the growth [1] was 3.42% (active), the growth [2] was 28.6% and the growth [3] was 51.7%. The growth [4] was 15.9%, the growth [5] was 8.94% (active) and the growth [6] was 9.37% (active). The growth [7] was 24.1%, the growth [8] was 5.98% (active) and the growth [9] was 7.43% (active). For the same molecule, the growth [10] was 35.4%, the growth [11] was 13.3% and the growth [12] was 18.8%. For the same molecule, the growth [13] was 6.47% (active), the growth [14] was 9.73% (active) and the growth [15] was 12.5%. For the same molecule, the growth [16] was -9.93% (active), the growth [17] was -1.31% (active) and the growth [18] was 11.4%. For the same molecule, the growth [19] was 6.06% (active) and the growth [20] was 6.56% (active).

Source: PubChem BioAssay (NCI)
